Measurements as given in the supplement of paper PMC12282887.
± gives the standard deviation of the averaged measurements.

How the values were obtained:
Experiment in all cases: promoter activity interaction Z-score (Lux/OD deviation from empty-vector control); higher = stronger promoter induction by the compound
[1] = system: E. coli BW25113 acrABp lux reporter
Method in brief: (§1)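 Reporter strains of E. coli BW25113 grew at 37°C in 40 µl LB Lennox in 384-well plates. Readings of OD600 and luminescence were taken every 30 min over 12 h, integrated over 0–8 h (wild type) or 1–9 h (deletion strains), and wells below 10% of the median growth value were excluded. Scores are Z-transformed residuals of growth-normalised luminescence from a fit against a control.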

[2] = system: E. coli BW25113 micFp lux reporter
Method in brief: as §1

[3] = system: E. coli BW25113 ompFp lux reporter
Method in brief: as §1

[4] = system: E. coli BW25113 robp lux reporter
Method in brief: as §1

[5] = system: E. coli BW25113 soxSp lux reporter
Method in brief: as §1

[6] = system: E. coli BW25113 tolCp lux reporter
Method in brief: as §1

[7] = 1 µg/ml, genetic background: wild type
[8] = 1 µg/ml, genetic background: ΔmarA
[9] = 1 µg/ml, genetic background: Δrob
[10] = 1 µg/ml, genetic background: ΔsoxS
[11] = 1.9 µg/ml, genetic background: wild type
[12] = 1.9 µg/ml, genetic background: ΔmarA
[13] = 1.9 µg/ml, genetic background: Δrob
[14] = 1.9 µg/ml, genetic background: ΔsoxS
[15] = 3.8 µg/ml, genetic background: wild type
[16] = 3.8 µg/ml, genetic background: ΔmarA
[17] = 3.8 µg/ml, genetic background: Δrob
[18] = 3.8 µg/ml, genetic background: ΔsoxS
[19] = 7.7 µg/ml, genetic background: wild type
[20] = 7.7 µg/ml, genetic background: ΔmarA
[21] = 7.7 µg/ml, genetic background: Δrob
[22] = 7.7 µg/ml, genetic background: ΔsoxS

Compound: NC1CONC1=O (stereo unspecified) [Cycloserine D]
- promoter activity interaction Z-score [1, 7]: 0.0277 ± 0.22
- promoter activity interaction Z-score [1, 8]: 0.657 ± 0.33
- promoter activity interaction Z-score [1, 9]: -0.0729 ± 0.055
- promoter activity interaction Z-score [1, 10]: 0.00357 ± 0.22
- promoter activity interaction Z-score [1, 11]: -0.389 ± 0.056
- promoter activity interaction Z-score [1, 12]: 0.57 ± 0.12
- promoter activity interaction Z-score [1, 13]: 0.0199 ± 0.26
- promoter activity interaction Z-score [1, 14]: -0.339 ± 0.62
- promoter activity interaction Z-score [1, 15]: -0.136 ± 0.039
- promoter activity interaction Z-score [1, 16]: -0.29 ± 0.2
- promoter activity interaction Z-score [1, 17]: 0.00284 ± 0.03
- promoter activity interaction Z-score [1, 18]: -0.0366 ± 0.12
- promoter activity interaction Z-score [1, 19]: -0.588 ± 0.2
- promoter activity interaction Z-score [1, 20]: -0.128 ± 0.24
- promoter activity interaction Z-score [1, 21]: -0.0882 ± 0.11
- promoter activity interaction Z-score [1, 22]: -0.319 ± 0.24
- promoter activity interaction Z-score [2, 7]: 0.0376 ± 0.12
- promoter activity interaction Z-score [2, 8]: -0.00943 ± 0.084
- promoter activity interaction Z-score [2, 9]: -0.118 ± 0.074
- promoter activity interaction Z-score [2, 10]: -0.0115 ± 0.022
- promoter activity interaction Z-score [2, 11]: -0.417 ± 0.2
- promoter activity interaction Z-score [2, 12]: -0.00494 ± 0.0052
- promoter activity interaction Z-score [2, 13]: -0.0732 ± 0.01
- promoter activity interaction Z-score [2, 14]: -0.388 ± 0.035
- promoter activity interaction Z-score [2, 15]: -0.305 ± 0.5
- promoter activity interaction Z-score [2, 16]: -0.0376 ± 0.047
- promoter activity interaction Z-score [2, 17]: -0.0224 ± 0.047
- promoter activity interaction Z-score [2, 18]: -0.251 ± 0.019
- promoter activity interaction Z-score [2, 19]: -0.38 ± 0.0041
- promoter activity interaction Z-score [2, 20]: 0.0683 ± 0.028
- promoter activity interaction Z-score [2, 21]: 0.105 ± 0.092
- promoter activity interaction Z-score [2, 22]: -0.294 ± 0.16
- promoter activity interaction Z-score [3, 7]: 0.314 ± 0.21
- promoter activity interaction Z-score [3, 8]: 0.134 ± 0.086
- promoter activity interaction Z-score [3, 9]: -0.394 ± 0.46
- promoter activity interaction Z-score [3, 10]: 0.0539 ± 0.036
- promoter activity interaction Z-score [3, 11]: -0.14 ± 0.24
- promoter activity interaction Z-score [3, 12]: 0.387 ± 0.13
- promoter activity interaction Z-score [3, 13]: -0.422 ± 0.075
- promoter activity interaction Z-score [3, 14]: -0.381 ± 0.19
- promoter activity interaction Z-score [3, 15]: -0.202 ± 0.043
- promoter activity interaction Z-score [3, 16]: 0.194 ± 0.031
- promoter activity interaction Z-score [3, 17]: 0.0558 ± 0.16
- promoter activity interaction Z-score [3, 18]: 0.0329 ± 0.09
- promoter activity interaction Z-score [3, 19]: -0.567 ± 0.3
- promoter activity interaction Z-score [3, 20]: 0.0892 ± 0.075
- promoter activity interaction Z-score [3, 21]: 0.153 ± 0.069
- promoter activity interaction Z-score [3, 22]: -0.485 ± 0.02
- promoter activity interaction Z-score [4, 7]: 0.73 ± 0.71
- promoter activity interaction Z-score [4, 8]: 0.0767 ± 0.37
- promoter activity interaction Z-score [4, 9]: 0.466 ± 0.27
- promoter activity interaction Z-score [4, 10]: 0.49 ± 0.31
- promoter activity interaction Z-score [4, 11]: -0.277 ± 0.26
- promoter activity interaction Z-score [4, 12]: 0.295 ± 0.52
- promoter activity interaction Z-score [4, 13]: 0.186 ± 0.67
- promoter activity interaction Z-score [4, 14]: 0.471 ± 0.99
- promoter activity interaction Z-score [4, 15]: -0.466 ± 0.068
- promoter activity interaction Z-score [4, 16]: 0.31 ± 0.081
- promoter activity interaction Z-score [4, 17]: 0.0139 ± 0.21
- promoter activity interaction Z-score [4, 18]: -0.224 ± 0.093
- promoter activity interaction Z-score [4, 19]: -1.02 ± 0.081
- promoter activity interaction Z-score [4, 20]: -0.102 ± 0.31
- promoter activity interaction Z-score [4, 21]: -0.282 ± 0.25
- promoter activity interaction Z-score [4, 22]: -0.361 ± 0.67
- promoter activity interaction Z-score [5, 7]: 0.217 ± 0.043
- promoter activity interaction Z-score [5, 8]: 0.0924 ± 0.0091
- promoter activity interaction Z-score [5, 9]: 0.0464 ± 0.16
- promoter activity interaction Z-score [5, 10]: 0.093 ± 0.016
- promoter activity interaction Z-score [5, 11]: -0.193 ± 0.011
- promoter activity interaction Z-score [5, 12]: 0.076 ± 0.02
- promoter activity interaction Z-score [5, 13]: -0.205 ± 0.024
- promoter activity interaction Z-score [5, 14]: 0.164 ± 0.2
- promoter activity interaction Z-score [5, 15]: -0.0918 ± 0.052
- promoter activity interaction Z-score [5, 16]: -0.113 ± 0.019
- promoter activity interaction Z-score [5, 17]: 0.0335 ± 0.083
- promoter activity interaction Z-score [5, 18]: -0.0149 ± 0.074
- promoter activity interaction Z-score [5, 19]: -0.198 ± 0.27
- promoter activity interaction Z-score [5, 20]: -0.171 ± 0.14
- promoter activity interaction Z-score [5, 21]: -0.117 ± 0.11
- promoter activity interaction Z-score [5, 22]: -0.174 ± 0.047
- promoter activity interaction Z-score [6, 7]: 0.33 ± 0.084
- promoter activity interaction Z-score [6, 8]: 1.18 ± 0.26
- promoter activity interaction Z-score [6, 9]: -0.401 ± 0.15
- promoter activity interaction Z-score [6, 10]: -0.259 ± 0.83
- promoter activity interaction Z-score [6, 11]: -0.543 ± 0.64
- promoter activity interaction Z-score [6, 12]: -0.33 ± 0.62
- promoter activity interaction Z-score [6, 13]: -0.224 ± 0.69
- promoter activity interaction Z-score [6, 14]: 0.645 ± 0.11
- promoter activity interaction Z-score [6, 15]: 0.289 ± 0.26
- promoter activity interaction Z-score [6, 16]: 0.197 ± 0.06
- promoter activity interaction Z-score [6, 17]: 0.242 ± 0.12
- promoter activity interaction Z-score [6, 18]: -0.045 ± 0.33
- promoter activity interaction Z-score [6, 19]: -1.06 ± 0.73
- promoter activity interaction Z-score [6, 20]: -0.822 ± 0.7
- promoter activity interaction Z-score [6, 21]: -0.397 ± 0.29
- promoter activity interaction Z-score [6, 22]: -0.568 ± 0.58
